In PubChem BioAssay (NCI) one finds growth inhibition data, which are given here for 36 molecules.

Molecules are shown by their SMILES. The panel holds about 79,000 compounds, 15% with a hit somewhere; the sample as a whole holds those more often. Calls of active or inactive are those of the source. No stated cut-off is given here; in the data, active means growth inhibition above about 70%; inactive means the rest.

This assay is described as follows: NCI Yeast Anticancer Drug Screen. Data for the mlh1 rad18 strain (AID 175). Conditions: S. cerevisiae mlh1 rad18 strain growth inhibition; at 50.0 µM; stronger effect = higher value. Put shortly:
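Steps: expose repair-defective yeast to compound; measure growth; express inhibition against vehicle-treated controls.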
Take `C=C1C(=O)C2CCC1C2` (stereo unspecified): the growth inhibition was 8.25% (inactive). For `Nc1nnc2cc(F)ccc2n1`, the growth inhibition is -12.2% (inactive).

As for `COC1(OC)C2(Cl)C(Cl)=C(Cl)C1(Cl)C1COCC12` (stereo unspecified), the growth inhibition was -8.6% (inactive). The result for `O=C(Nc1c(Cl)cc(Cl)cc1Cl)ON=C1CCCCC1` reads 3.6% (inactive); that for `NNC(=O)N/N=C1\C(=O)N(c2nccs2)C(=O)C(=O)C1c1nc2ccccc2s1` (stereo unspecified), -19.4% (inactive); that for `COc1ccc(C2CC(c3ccccc3)=Nc3ccccc3S2)cc1` (stereo unspecified), 0.95% (inactive).

Take `CC1(C)CCC(C)(C)NC(=S)N1`: the growth inhibition was 11.1% (inactive). As for `O=C1C=C[C@H](O)[C@@]2(CO)O[C@@H]12`, the growth inhibition is 11.7% (inactive).

Regarding `CC(=O)c1cccc(NS(=O)(=O)c2ccc(C)cc2)c1`, the growth inhibition is 35.9% (inactive). For `C[n+]1cc2cc3c(cc2c2ccccc21)OCO3`, the growth inhibition was 39.5% (inactive).

As for `O=C1C=Cc2ccccc2/C1=C/c1[nH]c(=O)[nH]c1O`, the growth inhibition was -5.3% (inactive).

On to `CCCCCC#CC(=O)O`, for which the growth inhibition is 19.4% (inactive). Consider `O=C(O)Cc1ccccn1`, for which the growth inhibition is -2.25% (inactive). Regarding `CCCCCCCCCCCCCCCCCC(=O)NCCNC(=O)CCCCCCCCCCCCCCCCC`, the growth inhibition is -4.25% (inactive). On to `C=CCc1cc(OC)c(O)c(OC)c1`, for which the growth inhibition was -0.6% (inactive).

Take `CCOC(=O)CNC`: the growth inhibition is -10.9% (inactive). On to `CCC(=O)C1C(=O)c2ccccc2C1=O`, for which the growth inhibition is 20.4% (inactive). Turning to `Cc1cc(C(=O)NN)c(C#N)c(=O)[nH]1`, the growth inhibition is -0.5% (inactive). Turning to `CC(=O)O[C@H]1CC[C@]2(C)C3=C(C(=O)C[C@H]2C1(C)C)[C@]1(C)CC[C@H]([C@H](C)CCC(=O)O)[C@@]1(C)CC3=O`, the growth inhibition is 0.4% (inactive). As to `Cc1[nH]c(=S)[nH]c(=O)c1C`, the growth inhibition is -1.7% (inactive). The result for `CCOc1ccc(C(=O)O)cc1` reads 31.1% (inactive). For the molecule `O=[N+]([O-])c1c(O)c(CNCCCO)cc(CNCCCO)c1O`, the growth inhibition was 43.1% (inactive). Regarding `O=c1n(CC2CO2)c(=O)n(CC2CO2)n1CC1CO1` (stereo unspecified), the growth inhibition is -8.8% (inactive). Consider `Nc1cc(F)ccc1[N+](=O)[O-]`, for which the growth inhibition is -5% (inactive). As to `N#Cc1ccc2nc[nH]c2c1`, the growth inhibition was 17.9% (inactive). Turning to `Cc1cc(Cc2ccccc2)c(O)c(Cc2ccccc2)c1`, the growth inhibition is 42.7% (inactive).

For `CC1CN(CCO)CC(C)O1` (stereo unspecified), the growth inhibition is -10.2% (inactive). For `Cc1ccc(/C=N/NC(N)=S)s1`, the growth inhibition was 48.5% (inactive). In the case of `CC(=O)c1cccs1`, the growth inhibition was 6.7% (inactive). For the molecule `COC1=C(OC)C(=O)C(SC/C=C(\C)CCCC(C)CCCC(C)CCCC(C)C)=CC1=O` (stereo unspecified), the growth inhibition was -61.1% (inactive). On to `Nc1nc(N)nc(N2CCCCC2)n1`, for which the growth inhibition is -19.9% (inactive). Regarding `CC(=O)[C@@]1(O)CC[C@H]2[C@@H]3CC[C@@H]4CC(=O)CC[C@]4(C)[C@H]3[C@@H](O)C[C@@]21C`, the growth inhibition was -13.5% (inactive).

Turning to `NC(=O)N1CCOCC1`, the growth inhibition was 17.9% (inactive). As for `C=CCNC(=S)N/C=C(/C(=O)c1ccccc1)c1ccccc1`, the growth inhibition is -53.6% (inactive). As for `Nc1ncnc2c1ncn2C1OC(CO)C2OC21` (stereo unspecified), the figure is -30.4% (inactive). Consider `NC(=S)N/N=C/c1ccc(OC(=O)COc2ccccc2)cn1`, for which the growth inhibition is 9.9% (inactive).
